PK Bst: pyruvate kinase (B. stearothermophilus) modulation | Potency, µM | 51,000 tested, 1.2% active | purified pyruvate kinase, luminescence ATP production; ribose 5-phosphate activator present at AC10; in the data active = potency below about 11 µM; inconclusive = mostly about 12 µM to 25 µM;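 the screen sought inhibitors and activators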;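 note: potency is the fitted concentration of half-maximal effect; scaled between full activation by ribose 5 phosphate and full inhibition by luteolin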
GBA mod: human lysosomal glucosylceramidase modulation; Potency, µM; 48,000 tested, 1.1% active; AID 360; P04062; purified enzyme, resorufin glucoside fluorescence (screen aimed at inhibitors), 20 min; in the data active = potency below about 15 µM; inconclusive = mostly about 16 µM to 33 µM;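 note: potency is the fitted concentration of half-maximal effect; the screen sought inhibitors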
Target sequence (P04062 whole entry, looked up): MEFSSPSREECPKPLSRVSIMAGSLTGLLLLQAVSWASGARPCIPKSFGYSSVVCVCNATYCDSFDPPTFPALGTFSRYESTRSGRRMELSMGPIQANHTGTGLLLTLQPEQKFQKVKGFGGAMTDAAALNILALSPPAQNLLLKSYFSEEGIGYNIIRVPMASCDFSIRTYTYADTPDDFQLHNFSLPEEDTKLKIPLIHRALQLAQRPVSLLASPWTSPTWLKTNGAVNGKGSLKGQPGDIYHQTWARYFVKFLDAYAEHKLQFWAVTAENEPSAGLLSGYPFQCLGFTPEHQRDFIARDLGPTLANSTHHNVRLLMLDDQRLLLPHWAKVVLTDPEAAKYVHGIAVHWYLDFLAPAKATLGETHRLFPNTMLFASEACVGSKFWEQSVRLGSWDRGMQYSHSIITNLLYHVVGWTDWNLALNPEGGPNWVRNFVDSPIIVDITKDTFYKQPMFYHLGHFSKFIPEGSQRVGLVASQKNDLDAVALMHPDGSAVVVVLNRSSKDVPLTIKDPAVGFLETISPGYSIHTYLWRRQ
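Wild-type enzyme at 0.2 nM final in 50mM citric acid/KH2PO4, 10mM sodium taurocholate, 0.01% tween-20, pH 5.9, with resorufin beta-D-glucopyranoside at 30 uM final. Compounds titrated, 20 min at RT, red fluorescence read; AC50 from titration.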
HBB splicing: hemoglobin beta splicing modulation; AID 925; Potency, µM (top dose mostly 46.1 µM), without a hit: top-dose activation, actives largely listed as activators; HBB splicing reporter cell assay, activation; EGFP reporter with mutant IVS2-654 intron; response scale: normalised to 500 nM splice-correcting PNA; 65,000 tested, 0.06% active; note: potency is the fitted concentration of half-maximal effect; 0% is about no effect
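HeLa cells stably expressing EGFP interrupted by mutant beta-globin intron 2 (IVS2-654), 500/well in 2% FCS. Treated with compound for 2 days at 37C. Splicing correction scored as total well GFP intensity (488 nm excitation, 500-520 nm emission); 500 nM antisense PNA served as control.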
FLuc inh: inhibitors of firefly luciferase; P08659; purified firefly luciferase, luminescence, 8 min; Potency, µM (titrated, usually from 57.1 µM), for the others: top-dose activity change, negative = inhibition, actives largely listed as inhibitors; 72,000 tested, 2.2% active; AID 411; note: potency is the fitted concentration of half-maximal effect; % is set by controls: 0 for no effect and ±100 for the full control effect; nearly all actives have a fitted effect of over 40% in size
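Inhibition of light generation by firefly luciferase from ATP and luciferin was profiled with concentration-response curves per sample, ATP held at 10 uM within the enzyme's linear range. Plates were read by luminescence after an 8-minute ambient incubation.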
GFP derepression: epigenetic modulators derepressing GFP locus in mouse cells | 68,000 tested, 0.09% active | Potency, µM (doses to about 46.1 µM), for inactives: top-dose GFP derepression (activation) | mouse C127i GFP locus derepression, cytometry, 30 h; note: % of control where 0% means no effect
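Read-out is the number of GFP-positive cells, scored as fluorescent objects 20 to 120 um wide, reflecting derepression of a silenced CMV-GFP reporter in murine C127i cells after 30 h compound exposure at 37 C.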
UbGFP stabilizer: ubiquitin-GFP accumulation via proteasome inhibition; Ubiquitin-GFP reporter cells, proteasome inhibition, GFP fluorescence; response scale: untreated = 0%, 10 µM MG-132 = 100%; Potency, µM (top dose mostly 45.9 µM), without a hit: at the top dose activation (GFP accumulation), hits mostly activators; 67,000 tested, under 10 active; AID 526; active = well fitted activation curve with a large enough effect, not every such curve was filed as active; inconclusive = small, poorly fitted or top-dose-only effect, or another doubt; inactive = no such curve, though single readings can be large or run the other way; note: potency is the fitted concentration of half-maximal effect
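Proteasome block read as GFP accumulation: ubiquitin(G76V)-GFP U2OS cells exposed to compound (2.9 nM–46 uM) for 4 hr at 37 C. Normalization used untreated cells as 0% and 10 uM MG-132 as 100%; concentration-response curves fitted.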
Numbers without * were called inactive; i = inactive; ? = inconclusive; · = no result shown; [ ] = remark or other dose. An excerpt weighted towards active compounds, which were near 3.3% of everything screened. Unless noted, calls come from the whole dose curve; as a rule, active = well fitted curve in the direction sought with a large enough effect; inconclusive = small, poorly fitted or top-dose-only effect, or another doubt; inactive = no such curve, though single readings can be large; an effect the other way counts as inactive or inconclusive.

SMILES	PK Bst	GBA mod	HBB splicing	FLuc inh	GFP derepression	UbGFP stabilizer
Nc1nc(CSc2ncn(-c3ccccc3)n2)cs1	·	>76.9	4.1%	25.1µM*	14.5%	2.1%
CCSc1nnc(NC(=O)c2ccc(Br)s2)s1	>57	1.03*	0.8%	2.1%	0.0%	-6.6%
COc1cc(C2=NOC(C(=O)N3CCCc4ccccc43)C2)cc(OC)c1OC (stereo not given)	·	>76.9	3.3%	0.0%	0.2%	-4.7%
CCCCC#Cc1nc(N)c2ncn([C@@H]3O[C@@H](C(=O)NCC)[C@H](O)[C@@H]3O)c2n1	·	·	-0.7%	2.7%	-2.2%	-3.2%
C=CC1CO1 (stereo not given)	·	·	0.1%	·	·	·
Clc1ccccc1OCc1nc(-c2ccccn2)no1	i	>76.9	4.1%	10µM*	0.0%	-14.9%
CCOC(=O)c1nn(-c2ccc3c(c2)CCN3C(C)=O)cc1O	9.85*	>76.9	0.0%[57.5 µM]	10µM*	3.9%	-0.9%
CC(=O)OC[C@@H]1O[C@@H](Oc2cc(OC(C)=O)c3c(=O)cc(-c4ccc(OC(C)=O)c(OC(C)=O)c4)oc3c2)[C@H](OC(C)=O)[C@H](OC(C)=O)[C@@H]1OC(C)=O	·	·	·	2.5%[11.4 µM]	0.1%[9.22 µM]	1.3%
O=C(CCCN=C1NS(=O)(=O)c2ccccc21)OCC(=O)N1CCc2ccccc21	>57	>76.9	-0.3%	31.6µM*	0.1%	0.9%
CC1(N)CCC(C(C)(C)N)CC1 (stereo not given)	·	·	0.0%	·	·	·
O=C1[C@H]2[C@H]3[C@H](O)[C@H](O)C/C(=N/OCc4ccccc4)[C@@H]3CC[C@@H]2C(=O)N1Cc1ccccc1	·	·	1.9%[9.22 µM]	2.0%[11.4 µM]	·	·
COc1ncc2nc(CCc3ccccc3)c(=O)n(Cc3cccs3)c2n1	·	·	-0.5%	0.3%[11.4 µM]	4.9%[9.22 µM]	11.9%
O=C(Nc1cccc2nsnc12)c1ccc2c(c1)OCCO2	·	>76.9	-0.1%	20µM*	1.3%	-7.7%
Cc1cnc(CNc2nc(-c3ccc(N(C)C)cc3)nc3ccccc23)cn1	·	·	1.7%	0.794µM*	-0.7%[9.22 µM]	9.1%
Clc1ccc(-c2nnc(-c3ccco3)o2)cc1	4.02*	·	0.3%	-17.7%	0.0%	2.6%
Cc1nc2c(ccc3nc(NC(=O)c4ccc5c(c4)OCCO5)sc32)s1	0.291*	7.38*	-0.1%	0.794µM*	3.2%	-7.7%
CC[C@H](C)C(=O)O[C@@H]1CCC=C2C=C[C@H](C)[C@@H](CC[C@H]3C[C@@H](O)CC(=O)O3)[C@H]21	·	·	1.6%	-1.1%	-2.4%	-4.9%
c1ccc(COc2ccc(OCCOCCn3cncn3)cc2)cc1	·	>76.9	-0.6%	15.8µM*	3.3%	6.7%
CCOC(=O)C1=C(C)NC(C)=C(C(=O)OC)[C@@H]1c1cccc(Cl)c1Cl	·	·	-0.7%[20.6 µM]	-0.4%[25.5 µM]	-1.7%[20.6 µM]	-4.7%[20.5 µM]
O=C(Nc1cccnc1)c1cn(-c2ccccc2)nc1-c1cccs1	10.2*	>76.9	-1.7%	10µM*	-2.6%	-1.8%
C=C1CC[C@@H]2[C@](C)(CC[C@@H](O)[C@]2(C)CO)[C@@H]1C/C=C1/C(=O)OC[C@H]1O	·	·	·	0.0%[11.4 µM]	6.9%[9.22 µM]	-1.3%
c1c2c(cc3sc(N4CCOCC4)nc13)OCO2	i	>76.9	0.0%	15.8µM*	-1.2%	13.8%
Cn1cccc1C(=O)N1CCC2(CC1)CCN(c1ccncc1)CC2	·	·	0.9%	0.9%[11.4 µM]	0.0%[9.22 µM]	-0.4%
N[C@@H]1[C@@H]2[C@@H]3C[C@H]4N(CC[C@@]14C(=O)C(=O)O)CC3=CCO[C@@H]2CC(=O)O	·	·	2.6%[9.22 µM]	3.1%[11.4 µM]	2.3%[9.22 µM]	-5.3%[9.17 µM]
CC(C)n1c(CNC(=O)c2ccccc2)nc2ccccc21	>57	8.43*	6.7%	0.8%	0.1%	1.6%
SMILES	PK Bst	GBA mod	HBB splicing	FLuc inh	GFP derepression	UbGFP stabilizer
O=C(NCc1ccco1)C(c1ccco1)N(CCc1ccccc1)C(=O)Cn1nnc2ccccc21 (stereo not given)	>57	>76.9	·	-2.9%	-1.7%	-1.9%
CC(C)C[C@@H](CC(=O)N[C@H](CC(=O)N[C@@H]1CCCC[C@H]1C(=O)N[C@H](CC(=O)N[C@@H](CCC(=O)O)CC(=O)O)Cc1c[nH]c2ccccc12)C(C)C)NC(=O)[C@@H]1CCCC[C@H]1N	·	·	-0.2%	·	·	·
Oc1ccccc1OCc1nc2ccccc2s1	·	·	1.8%[0.0738 µM]	20µM*	0.0%	3.3%[9.17 µM]
CCSC1=C(C#N)C(c2cccs2)C(C(=O)OC)=C(C)N1 (stereo not given)	>25.6	·	·	0.4%[25.5 µM]	-2.2%[20.6 µM]	·
C=CCSc1nncn1/N=C/c1ccc(OC)cc1	i	>76.9	7.2%	25.1µM*	-2.6%	2.9%
Clc1ccc(-c2nc(-c3ccccn3)no2)cc1Cl	·	·	0.4%[0.0738 µM]	3.16µM*	-1.5%	0.0%[9.17 µM]

Compound activity deposited in PubChem BioAssay by National Center for Advancing Translational Sciences (NCATS).
